In article PMC7862700, “An all-to-all approach to the identification of sequence-specific readers for epigenetic DNA modifications on cytosine”:

Key:
Assay in all cases: DAPPL (digital affinity profiling via proximity ligation, sequencing); 10 mM Tris-HCl pH 7.5, 50 mM NaCl, 1 mM DTT, 4% glycerol, room temperature, 30 min; GST-TFs on glutathione beads, 16-mer random dsDNA library, 0.1% formaldehyde crosslink after washing; high values mean tight binding
Conditions in all cases: protein: recombinant; tags: N-terminal GST; dsDNA, one strand shown
FLI1 = molecular target: T1, FLI1 (Homo sapiens, UniProt Q01543 1-452)
T1 sequence: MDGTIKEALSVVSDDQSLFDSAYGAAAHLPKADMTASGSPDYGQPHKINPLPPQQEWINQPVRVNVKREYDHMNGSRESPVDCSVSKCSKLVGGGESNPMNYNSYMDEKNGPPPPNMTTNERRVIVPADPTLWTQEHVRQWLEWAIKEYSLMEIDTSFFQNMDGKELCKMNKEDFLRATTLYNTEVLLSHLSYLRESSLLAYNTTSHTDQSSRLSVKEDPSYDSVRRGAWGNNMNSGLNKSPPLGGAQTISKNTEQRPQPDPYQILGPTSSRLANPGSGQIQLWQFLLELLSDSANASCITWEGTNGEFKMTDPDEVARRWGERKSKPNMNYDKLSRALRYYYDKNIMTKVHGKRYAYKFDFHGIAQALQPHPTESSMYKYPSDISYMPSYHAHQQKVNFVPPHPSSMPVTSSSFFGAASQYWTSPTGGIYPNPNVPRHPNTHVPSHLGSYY
Method in brief: (§1)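 Beads coated with glutathione captured GST-fused human transcription factors that had been expressed in yeast, and the factors were then given DNA barcodes and pooled with a tag-only sample. The pools were incubated with 200 nmole of a random double-stranded 16-mer DNA library in Tris/NaCl/DTT/glycerol buffer for 30 min at room temperature, washed, crosslinked with 0.1% formaldehyde and proximity-ligated with BsaI/T4 ligase at 37 °C for 1 h. PCR amplification and Illumina NextSeq500 sequencing came last. Binding signal is each hexamer's read frequency for a factor divided by its frequency for the tag-only sample.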

ELK1 = molecular target: T2, ELK1 (Homo sapiens, UniProt P19419 1-428)
T2 sequence: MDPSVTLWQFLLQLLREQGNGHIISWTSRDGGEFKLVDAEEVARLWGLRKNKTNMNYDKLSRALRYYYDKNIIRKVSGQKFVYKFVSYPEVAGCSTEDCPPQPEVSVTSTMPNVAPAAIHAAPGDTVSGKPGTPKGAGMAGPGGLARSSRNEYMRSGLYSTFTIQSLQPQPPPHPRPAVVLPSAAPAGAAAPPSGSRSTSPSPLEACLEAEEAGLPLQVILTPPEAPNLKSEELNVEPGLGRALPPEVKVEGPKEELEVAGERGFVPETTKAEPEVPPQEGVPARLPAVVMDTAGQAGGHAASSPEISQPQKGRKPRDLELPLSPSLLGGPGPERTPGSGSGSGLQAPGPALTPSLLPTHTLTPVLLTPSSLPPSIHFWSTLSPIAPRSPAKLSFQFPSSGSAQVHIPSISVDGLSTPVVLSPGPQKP
Method in brief: as §1

GABPA = molecular target: T3, GABPA (Homo sapiens, UniProt Q06546 1-454)
T3 sequence: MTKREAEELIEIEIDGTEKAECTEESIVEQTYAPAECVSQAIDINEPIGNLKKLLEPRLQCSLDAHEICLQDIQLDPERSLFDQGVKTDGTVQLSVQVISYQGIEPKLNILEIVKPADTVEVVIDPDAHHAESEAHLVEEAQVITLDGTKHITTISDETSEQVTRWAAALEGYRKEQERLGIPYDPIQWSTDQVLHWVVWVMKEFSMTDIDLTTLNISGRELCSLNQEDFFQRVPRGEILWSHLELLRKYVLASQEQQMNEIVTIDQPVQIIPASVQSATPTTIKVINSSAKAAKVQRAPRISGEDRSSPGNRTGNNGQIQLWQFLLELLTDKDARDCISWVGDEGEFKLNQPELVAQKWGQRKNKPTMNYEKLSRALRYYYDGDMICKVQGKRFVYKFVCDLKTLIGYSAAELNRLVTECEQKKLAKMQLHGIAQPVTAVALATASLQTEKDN
Method in brief: as §1

ERG = molecular target: T4, ERG (Homo sapiens, UniProt P11308 1-479)
T4 sequence: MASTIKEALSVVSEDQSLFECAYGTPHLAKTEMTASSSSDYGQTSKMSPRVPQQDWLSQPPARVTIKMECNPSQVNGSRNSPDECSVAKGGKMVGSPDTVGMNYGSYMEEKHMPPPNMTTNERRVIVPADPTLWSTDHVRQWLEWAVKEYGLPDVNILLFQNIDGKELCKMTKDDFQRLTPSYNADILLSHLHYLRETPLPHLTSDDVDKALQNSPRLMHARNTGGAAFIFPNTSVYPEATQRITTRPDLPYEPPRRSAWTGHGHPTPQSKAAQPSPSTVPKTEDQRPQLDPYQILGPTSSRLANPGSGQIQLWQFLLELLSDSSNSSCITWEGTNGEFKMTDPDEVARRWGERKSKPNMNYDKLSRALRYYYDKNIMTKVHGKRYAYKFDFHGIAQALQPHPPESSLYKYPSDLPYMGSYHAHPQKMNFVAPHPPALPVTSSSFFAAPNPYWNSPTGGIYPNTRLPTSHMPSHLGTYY
Method in brief: as §1

ELF1 = ELF1 (Homo sapiens, UniProt P32519 1-619)
ELF1, sequence (P32519 whole entry): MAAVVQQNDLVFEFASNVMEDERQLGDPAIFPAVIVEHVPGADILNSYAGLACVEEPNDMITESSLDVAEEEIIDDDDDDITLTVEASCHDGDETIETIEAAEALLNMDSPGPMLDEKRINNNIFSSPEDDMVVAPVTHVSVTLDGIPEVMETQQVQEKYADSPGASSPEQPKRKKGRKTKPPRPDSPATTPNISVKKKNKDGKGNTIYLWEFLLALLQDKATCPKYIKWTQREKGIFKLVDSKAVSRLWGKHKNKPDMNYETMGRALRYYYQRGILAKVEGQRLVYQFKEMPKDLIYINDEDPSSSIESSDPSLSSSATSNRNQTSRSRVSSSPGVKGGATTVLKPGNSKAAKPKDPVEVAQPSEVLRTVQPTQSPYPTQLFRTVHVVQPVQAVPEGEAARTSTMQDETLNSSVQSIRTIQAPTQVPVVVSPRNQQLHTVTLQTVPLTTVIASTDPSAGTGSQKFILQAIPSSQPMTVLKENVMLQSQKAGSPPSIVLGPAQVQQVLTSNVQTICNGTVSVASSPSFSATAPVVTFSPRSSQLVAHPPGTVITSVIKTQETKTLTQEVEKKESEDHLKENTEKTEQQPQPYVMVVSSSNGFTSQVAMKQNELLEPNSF
Method in brief: as §1

EHF = molecular target: T5, EHF (Homo sapiens, UniProt Q9NZC4 1-300)
T5 sequence: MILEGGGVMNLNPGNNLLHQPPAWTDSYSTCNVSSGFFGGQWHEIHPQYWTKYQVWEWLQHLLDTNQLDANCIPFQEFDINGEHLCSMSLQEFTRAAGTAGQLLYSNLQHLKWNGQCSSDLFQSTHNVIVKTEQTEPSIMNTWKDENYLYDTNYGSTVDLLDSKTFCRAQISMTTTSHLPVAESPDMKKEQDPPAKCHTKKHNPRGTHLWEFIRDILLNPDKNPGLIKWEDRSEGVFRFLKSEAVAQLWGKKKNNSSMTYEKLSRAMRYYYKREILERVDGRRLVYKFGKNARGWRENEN
Method in brief: as §1

SPI1 [1] = molecular target: SPI1 (Homo sapiens, UniProt P17947 1-270)
Method in brief: as §1

SPIB = SPIB (Homo sapiens, UniProt Q01892 1-262)
SPIB, sequence (Q01892 whole entry): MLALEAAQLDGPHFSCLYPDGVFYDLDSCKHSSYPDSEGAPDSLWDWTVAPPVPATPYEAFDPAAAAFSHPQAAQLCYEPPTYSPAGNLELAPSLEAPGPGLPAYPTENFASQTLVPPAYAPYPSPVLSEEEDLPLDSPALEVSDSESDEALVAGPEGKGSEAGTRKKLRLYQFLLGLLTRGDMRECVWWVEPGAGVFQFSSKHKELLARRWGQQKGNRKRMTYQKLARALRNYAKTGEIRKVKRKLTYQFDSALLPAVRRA
Method in brief: as §1

ELK3 = molecular target: T6, ELK3 (Homo sapiens, UniProt P41970 1-407)
T6 sequence: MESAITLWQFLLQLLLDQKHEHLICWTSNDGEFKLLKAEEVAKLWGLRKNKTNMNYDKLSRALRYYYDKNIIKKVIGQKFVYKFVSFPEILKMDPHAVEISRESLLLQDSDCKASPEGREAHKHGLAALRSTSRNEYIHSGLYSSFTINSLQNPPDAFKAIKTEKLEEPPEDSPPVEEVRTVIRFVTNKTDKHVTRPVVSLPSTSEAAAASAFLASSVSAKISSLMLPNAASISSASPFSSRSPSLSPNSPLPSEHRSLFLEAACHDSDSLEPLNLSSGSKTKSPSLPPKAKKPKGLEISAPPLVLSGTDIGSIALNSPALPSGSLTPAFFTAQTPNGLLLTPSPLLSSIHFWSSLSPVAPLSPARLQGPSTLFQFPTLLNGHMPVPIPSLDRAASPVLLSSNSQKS
Method in brief: as §1

SPI1 [2] = molecular target: SPI1 (Homo sapiens, UniProt P17947 1-270); remark: listed apart in the source
Method in brief: as §1

Row | Sequence | binding signal (FLI1) | binding signal (ELK1) | binding signal (GABPA) | binding signal (ERG) | binding signal (ELF1) | binding signal (EHF) | binding signal (SPI1 [1]) | binding signal (SPIB) | binding signal (ELK3) | binding signal (SPI1 [2])
1 | GCTTCC | 3.32 fold enrichment (6-mer frequency, TF over GST control) | 3.85 fold enrichment (6-mer frequency, TF over GST control) | 3.27 fold enrichment (6-mer frequency, TF over GST control) | 4 fold enrichment (6-mer frequency, TF over GST control) | 3.21 fold enrichment (6-mer frequency, TF over GST control) | 3.72 fold enrichment (6-mer frequency, TF over GST control) | 3.73 fold enrichment (6-mer frequency, TF over GST control) | 3.8 fold enrichment (6-mer frequency, TF over GST control) | 4.31 fold enrichment (6-mer frequency, TF over GST control) | 
2 | GACTTC | 2.39 fold enrichment (6-mer frequency, TF over GST control) | 2.65 fold enrichment (6-mer frequency, TF over GST control) | 2.3 fold enrichment (6-mer frequency, TF over GST control) | 2.84 fold enrichment (6-mer frequency, TF over GST control) | 2.36 fold enrichment (6-mer frequency, TF over GST control) | 2.51 fold enrichment (6-mer frequency, TF over GST control) |  | 2.51 fold enrichment (6-mer frequency, TF over GST control) | 2.61 fold enrichment (6-mer frequency, TF over GST control) | 3.04 fold enrichment (6-mer frequency, TF over GST control)
3 | CCCGTT | 1.17 fold enrichment (6-mer frequency, TF over GST control) | 1.08 fold enrichment (6-mer frequency, TF over GST control) | 1.21 fold enrichment (6-mer frequency, TF over GST control) | 1.26 fold enrichment (6-mer frequency, TF over GST control) | 1.12 fold enrichment (6-mer frequency, TF over GST control) | 1.15 fold enrichment (6-mer frequency, TF over GST control) |  | 1.19 fold enrichment (6-mer frequency, TF over GST control) | 1.18 fold enrichment (6-mer frequency, TF over GST control) | 1.28 fold enrichment (6-mer frequency, TF over GST control)
4 | AATATC | 1.53 fold enrichment (6-mer frequency, TF over GST control) | 1.55 fold enrichment (6-mer frequency, TF over GST control) | 1.66 fold enrichment (6-mer frequency, TF over GST control) | 1.66 fold enrichment (6-mer frequency, TF over GST control) | 1.55 fold enrichment (6-mer frequency, TF over GST control) | 1.44 fold enrichment (6-mer frequency, TF over GST control) |  | 1.52 fold enrichment (6-mer frequency, TF over GST control) | 1.49 fold enrichment (6-mer frequency, TF over GST control) | 1.51 fold enrichment (6-mer frequency, TF over GST control)
